# In all, about 2,900 compounds were measured (“IRF Lucia reporter activity, fold change vs agonist alone”: median about 0.9, highest 2% from about 2.8 on). Shown is part of a subset that was picked to be rich in the highest values.
# What was measured:
# RAW-Dual [1] = assay: IRF Lucia reporter activity, fold change vs agonist alone; cytotoxicity flag (confluency mask): not cytotoxic; higher = enhanced IRF activity
# Method in brief: (§1)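 RAW-Dual macrophages (50,000 cells/well in DMEM, 384-well plates) received 50 nL of library stock by pin tool, then a PRR agonist 1 h later, and were kept at 37 °C, 5% CO2. After 20 hours, supernatant was read for IRF by QuantiLuc luminescence and for NF-κB by QuantiBlue absorbance at 620 nm. Reporter activity is fold change over agonist-alone wells. Cytotoxic wells had IncuCyte confluency below 70% of agonist controls in both mask sets.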
# RAW-Dual [2] = assay: IRF Lucia reporter activity, fold change vs agonist alone; higher = enhanced IRF activity; conditions: library stock concentration (final ~1000-fold dilution): 10 mM, agonist: MPLA (TLR4) […]
# Method in brief: as §1
# RAW-Dual [3] = assay: IRF Lucia reporter activity, fold change vs agonist alone; cytotoxicity flag (confluency mask): cytotoxic (confluency <70% of control); higher = enhanced IRF activity
# Method in brief: as §1
# [4] = agonist: 3'3'-cGAMP (STING) 10 ug/mL
# [5] = cytotoxicity flag (confluency mask): not cytotoxic
# [6] = cytotoxicity flag (confluency mask): cytotoxic (confluency <70% of control)
smiles,measurement,setting,value
Cc1cc(C(C)Nc2ccccc2C(=O)O)c2nc(N3CCOCC3)cc(=O)n2c1 (centres undefined) (library stock concentration (final ~1000-fold dilution): 10 mM),IRF Lucia reporter activity,RAW-Dual [1]; [4],1
same,IRF Lucia reporter activity,RAW-Dual [1]; agonist: LPS (TLR4) 0.1 ug/mL,1.04
CC(O)CO.CCOc1ccc(Cc2cc(C3OC(CO)C(O)C(O)C3O)ccc2Cl)cc1.O (centres undefined) (library stock concentration (final ~1000-fold dilution): 10 mM),IRF Lucia reporter activity,RAW-Dual [1]; [4],1.07
same,IRF Lucia reporter activity,RAW-Dual [1]; agonist: LPS (TLR4) 0.1 ug/mL,1.03
CC(O)CO.CCOc1ccc(Cc2cc(C3OC(CO)C(O)C(O)C3O)ccc2Cl)cc1.O (centres undefined),IRF Lucia reporter activity,RAW-Dual [2]; [5],1.05
CC(C)(C)C(=O)OCOP(=O)(COCCn1cnc2c(N)ncnc21)OCOC(=O)C(C)(C)C (library stock concentration (final ~1000-fold dilution): 10 mM),IRF Lucia reporter activity,RAW-Dual [1]; [4],2.04
same,IRF Lucia reporter activity,RAW-Dual [1]; agonist: LPS (TLR4) 0.1 ug/mL,2.36
CC(Cn1cnc2c(N)ncnc21)OCP(=O)(O)O (centres undefined),IRF Lucia reporter activity,RAW-Dual [2]; [5],1.05
CC(C)(C)C(=O)OCOP(=O)(COCCn1cnc2c(N)ncnc21)OCOC(=O)C(C)(C)C,IRF Lucia reporter activity,RAW-Dual [2]; [5],2.95
Nc1ncnc2c1ncn2C(C=O)OC(C=O)CO (centres undefined) (library stock concentration (final ~1000-fold dilution): 10 mM),IRF Lucia reporter activity,RAW-Dual [1]; [4],0.427
same,IRF Lucia reporter activity,RAW-Dual [1]; agonist: LPS (TLR4) 0.1 ug/mL,0.724
CC(Cn1cnc2c(N)ncnc21)OCP(=O)(O)O (centres undefined) (library stock concentration (final ~1000-fold dilution): 10 mM),IRF Lucia reporter activity,RAW-Dual [1]; [4],1
same,IRF Lucia reporter activity,RAW-Dual [1]; agonist: LPS (TLR4) 0.1 ug/mL,1
Cc1ccc(C2OC(CO)C(O)C(O)C2O)cc1Cc1ccc(-c2ccc(F)cc2)s1.Cc1ccc(C2OC(CO)C(O)C(O)C2O)cc1Cc1ccc(-c2ccc(F)cc2)s1.O (centres undefined) (library stock concentration (final ~1000-fold dilution): 10 mM),IRF Lucia reporter activity,RAW-Dual [3]; [4],0.0212
same,IRF Lucia reporter activity,RAW-Dual [3]; agonist: LPS (TLR4) 0.1 ug/mL,0.026
Cc1ccc(C2OC(CO)C(O)C(O)C2O)cc1Cc1ccc(-c2ccc(F)cc2)s1.Cc1ccc(C2OC(CO)C(O)C(O)C2O)cc1Cc1ccc(-c2ccc(F)cc2)s1.O (centres undefined),IRF Lucia reporter activity,RAW-Dual [2]; [6],0.0328
COc1cc2c(Oc3ccc4[nH]c(C)cc4c3F)ncnc2cc1OCCCN1CCCC1.O=C(O)/C=C\C(=O)O (library stock concentration (final ~1000-fold dilution): 10 mM),IRF Lucia reporter activity,RAW-Dual [3]; [4],0.783
same,IRF Lucia reporter activity,RAW-Dual [3]; agonist: LPS (TLR4) 0.1 ug/mL,1.92
Cc1cc2c(F)c(Oc3ncnn4cc(OCC(C)OC(=O)C(C)N)c(C)c34)ccc2[nH]1 (centres undefined),IRF Lucia reporter activity,RAW-Dual [2]; [6],2.88
Cc1cc2c(F)c(Oc3ncnn4cc(OCC(C)O)c(C)c34)ccc2[nH]1 (centres undefined),IRF Lucia reporter activity,RAW-Dual [2]; [5],1.93
COc1cc2c(Oc3ccc4[nH]c(C)cc4c3F)ncnc2cc1OCCCN1CCCC1.O=C(O)/C=C\C(=O)O,IRF Lucia reporter activity,RAW-Dual [2]; [6],2.35
Cc1cc2c(F)c(Oc3ncnn4cc(OCC(C)O)c(C)c34)ccc2[nH]1 (centres undefined) (library stock concentration (final ~1000-fold dilution): 10 mM),IRF Lucia reporter activity,RAW-Dual [1]; [4],1.01
same,IRF Lucia reporter activity,RAW-Dual [1]; agonist: LPS (TLR4) 0.1 ug/mL,1.75
Cc1cc2c(F)c(Oc3ncnn4cc(OCC(C)OC(=O)C(C)N)c(C)c34)ccc2[nH]1 (centres undefined) (library stock concentration (final ~1000-fold dilution): 10 mM),IRF Lucia reporter activity,RAW-Dual [3]; [4],0.967
same,IRF Lucia reporter activity,RAW-Dual [3]; agonist: LPS (TLR4) 0.1 ug/mL,2.13
COS(=O)(=O)[O-].Cc1cc2c3c([n+](C)c4ccc(F)cc4c3c1)-c1cc(F)ccc1N2C (library stock concentration (final ~1000-fold dilution): 10 mM),IRF Lucia reporter activity,RAW-Dual [1]; [4],1.39
same,IRF Lucia reporter activity,RAW-Dual [1]; agonist: LPS (TLR4) 0.1 ug/mL,1.53
CN1CCN(CCCN2c3ccccc3Sc3ccc(Cl)cc32)CC1.O=C(O)/C=C\C(=O)O.O=C(O)/C=C\C(=O)O,IRF Lucia reporter activity,RAW-Dual [2]; [6],0.883
CN1CCN(CCCN2c3ccccc3Sc3ccc(Cl)cc32)CC1.O=C(O)/C=C\C(=O)O.O=C(O)/C=C\C(=O)O (library stock concentration (final ~1000-fold dilution): 10 mM),IRF Lucia reporter activity,RAW-Dual [3]; [4],0.64
same,IRF Lucia reporter activity,RAW-Dual [3]; agonist: LPS (TLR4) 0.1 ug/mL,0.589
O=C(O)C1OC(Oc2cc3oc(-c4ccccc4)cc(=O)c3c(O)c2O)C(O)C(O)C1O (centres undefined),IRF Lucia reporter activity,RAW-Dual [2]; [5],1.03
O=C(O)C1OC(Oc2cc3oc(-c4ccccc4)cc(=O)c3c(O)c2O)C(O)C(O)C1O (centres undefined) (library stock concentration (final ~1000-fold dilution): 10 mM),IRF Lucia reporter activity,RAW-Dual [1]; [4],0.96
same,IRF Lucia reporter activity,RAW-Dual [1]; agonist: LPS (TLR4) 0.1 ug/mL,0.958
CC(C)OC(=O)C(C)NP(=O)(OCC1OC(n2ccc(=O)[nH]c2=O)C(C)(F)C1O)Oc1ccccc1 (centres undefined) (library stock concentration (final ~1000-fold dilution): 10 mM),IRF Lucia reporter activity,RAW-Dual [1]; [4],1.04
same,IRF Lucia reporter activity,RAW-Dual [1]; agonist: LPS (TLR4) 0.1 ug/mL,0.731
CC(C)OC(=O)C(C)NP(=O)(OCC1OC(n2ccc(=O)[nH]c2=O)C(C)(F)C1O)Oc1ccccc1 (centres undefined),IRF Lucia reporter activity,RAW-Dual [2]; [5],1.04
COc1cc2c(NC3CCN(C(C)C)CC3)nc(N3CCC(F)(F)CC3)nc2cc1OCCCN1CCCC1,IRF Lucia reporter activity,RAW-Dual [2]; [6],0.652
COc1cc2nc(N3CCCC3)nc(NCCCCCN3CCCC3)c2cc1OC,IRF Lucia reporter activity,RAW-Dual [2]; [6],0.8
COc1cc2nc(N3CCCC3)nc(NCCCCCN3CCCC3)c2cc1OC (library stock concentration (final ~1000-fold dilution): 10 mM),IRF Lucia reporter activity,RAW-Dual [3]; [4],0.313
same,IRF Lucia reporter activity,RAW-Dual [3]; agonist: LPS (TLR4) 0.1 ug/mL,2.54
COc1cc2c(NC3CCN(C(C)C)CC3)nc(C3CCCCC3)nc2cc1OCCCN1CCCC1 (library stock concentration (final ~1000-fold dilution): 10 mM),IRF Lucia reporter activity,RAW-Dual [3]; [4],0.154
same,IRF Lucia reporter activity,RAW-Dual [3]; agonist: LPS (TLR4) 0.1 ug/mL,0.0189
COc1cc2c(NC3CCN(C(C)C)CC3)nc(N3CCC(F)(F)CC3)nc2cc1OCCCN1CCCC1 (library stock concentration (final ~1000-fold dilution): 10 mM),IRF Lucia reporter activity,RAW-Dual [3]; [4],0.849
same,IRF Lucia reporter activity,RAW-Dual [3]; agonist: LPS (TLR4) 0.1 ug/mL,4.2

# From the supplement of paper PMC10037445
